In PubChem BioAssay (NCI):
The panel holds about 83,000 compounds, 20% with a hit somewhere; the sample as a whole holds those more often.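 Single-concentration screen, 48 h exposure, 96-well plates. Endpoint: percent growth. Below 10 = active.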 Unmarked numbers belong to inactive results. Calls of active or inactive are those of the source.

Assays:
Assay in all cases: NCI-60 one-dose screen, 48 h (100 = growth as untreated, 0 = no growth, -100 = all killed)
Details in all cases: 10 µM unless noted
[1] = system: DU-145 prostate
[2] = system: K-562 leukemia
[3] = system: MALME-3M melanoma
[4] = system: MDA-MB-231 breast
[5] = system: SF-268 CNS
[6] = system: SF-295 CNS
[7] = system: SF-539 CNS
[8] = system: UACC-257 melanoma
[9] = system: HCT-15 colon
[10] = system: HT29 colon
[11] = system: SNB-75 CNS
[12] = system: SNB-19 CNS
[13] = system: U251 CNS
[14] = system: PC-3 prostate
[15] = system: UACC-62 melanoma
[16] = system: LOX IMVI melanoma
[17] = system: SK-MEL-28 melanoma
[18] = system: SK-MEL-5 melanoma

| SMILES | growth [1] | growth [2] | growth [3] | growth [4] | growth [5] | growth [6] | growth [7] | growth [8] | growth [9] | growth [10] | growth [11] | growth [12] | growth [13] | growth [14] | growth [15] | growth [16] | growth [17] | growth [18] [%] |
| --- | --- | --- | --- | --- | --- | --- | --- | --- | --- | --- | --- | --- | --- | --- | --- | --- | --- | --- |
| O=C1/C(=C/c2ccccc2[N+](=O)[O-])COc2ccc(O)c(O)c21 | 2.13% (active) | 4.47% (active) | -31.6% (active) | -16.7% (active) | 0.467% (active) | 58.3% | -69.4% (active) | -8.55% (active) | -11.8% (active) | 5.22% (active) | 22.8% | 26.5% | 2.61% (active) | -0.516% (active) | -86.6% (active) | -73.2% (active) | -13.6% (active) | – |
| CC(C)c1ccc(NC(=O)Cc2ccc(Nc3ncnc4cc(-c5cnn(CCN(C)C)c5)ccc34)cc2)cc1 | -97.5% [30 µM] (active) | -34.9% [30 µM] (active) | -88.7% [30 µM] (active) | -77.8% [30 µM] (active) | -62.3% [30 µM] (active) | -61.9% [30 µM] (active) | -88.8% [30 µM] (active) | 54.7% [30 µM] | -53.1% [30 µM] (active) | -45.4% [30 µM] (active) | -82.6% [30 µM] (active) | -86.1% [30 µM] (active) | -65.7% [30 µM] (active) | -78.1% [30 µM] (active) | -89.1% [30 µM] (active) | -65.1% [30 µM] (active) | -82.2% [30 µM] (active) | – |
| Cc1nc(Nc2cccc(NC(=O)Nc3ccc(Cl)cc3)c2)c2ccccc2n1 | 91.7% | 67.6% | 87.3% | 86.4% | 102% | 88.2% | 94.6% | 101% | 77% | 80.8% | 85.3% | 99.9% | 91.9% | 77.9% | 76.4% | 88.7% | 102% | 91.5 |
| CCCCN(Cc1ccc(C(=O)NO)cc1)C(=O)Nc1ccc(OCCCCCCCCCn2cc(CCCCC(=O)N[C@H](C(=O)N3C[C@H](O)C[C@H]3C(=O)NCc3ccc(-c4scnc4C)cc3)C(C)(C)C)nn2)cc1 | 50.8% | 16.2% | 23.8% | 59.6% | 36.2% | 92% | 32% | 60% | 88.7% | 19.8% | 34.6% | 29.5% | 34.8% | 27.8% | 35.9% | 23.2% | 62.8% | – |
| CCN(CC)CCOc1ccc(/C(=C(\C)c2ccc(OC)c(F)c2)c2ccc(Cl)cc2)cc1 | 84% | 19% | 55.9% | 87.6% | 87.4% | 61.6% | 24.5% | 68.4% | 7.79% (active) | 14.9% | 94.7% | 91.8% | 66.8% | 64.8% | 60.1% | 1.85% (active) | 68% | – |
| CCCCS(=O)(=O)Oc1ccc(-c2nc(C)c(C(=O)OCC)s2)cc1C=O | 61.4% | 13.7% | 75.1% | 76.7% | 79.3% | 67.5% | 58% | 96.2% | 50.6% | 18.5% | 89% | 53.8% | 49.6% | 53.9% | 64.6% | 28.3% | 90% | – |
| Clc1ccc(/C=C/c2nc(Nc3ccc(Cl)cc3)c3ccccc3n2)cc1 | 118% | 103% | 105% | 93.7% | 102% | 100% | 96.1% | 98.9% | 99% | 112% | 93.6% | 100% | 100% | 99.2% | 93.2% | 97.1% | 117% | 96.9 |
| Cc1nc(Nc2ccc(NC(=S)Nc3ccccc3)cc2)c2ccccc2n1 | 125% | 78.5% | 99.5% | 97.6% | 111% | 99.5% | 100% | 101% | 101% | 107% | 104% | 105% | 101% | 99.2% | 95.1% | 97.9% | 108% | – |
| CCCCOc1nc2ccc(Cl)cc2cc1/C=C/C(=O)/C=C1/CC(c2cc3cc(Cl)ccc3nc2OCCCC)Nc2ccccc2N1 (stereo not drawn) | 103% | 91.7% | 79.4% | 81% | 97.9% | 96.2% | 91.9% | 100% | 94.1% | 101% | 86.2% | 99.1% | 96.4% | 91.6% | 89.1% | 94.4% | 105% | – |
| COc1ccc(/C(C)=C(\c2ccc(Cl)cc2)c2ccc(OCCN(C)C)cc2)cc1F | 79.5% | 3.97% (active) | 19.2% | 71.3% | 74.5% | 42.5% | 55.2% | 5.92% (active) | 16.4% | 8.32% (active) | 75.4% | 80% | 46% | 51.2% | 42.3% | -44.6% (active) | 30.9% | 55 |
| COc1ccc(Cn2cnc3cc(C(=O)Nc4cccc5ccccc45)ccc32)c(OC)c1 | -7.09% [30 µM] (active) | 1.36% [30 µM] (active) | 38.2% [30 µM] | 4.77% [30 µM] (active) | 13.8% [30 µM] | 7.91% [30 µM] (active) | -36.7% [30 µM] (active) | 69.4% [30 µM] | 3.1% [30 µM] (active) | 8.08% [30 µM] (active) | 35.4% [30 µM] | 21.5% [30 µM] | 17.5% [30 µM] | 17.4% [30 µM] | 14.8% [30 µM] | 12.1% [30 µM] | 60.6% [30 µM] | – |
| O=C1c2ccccc2C(=O)c2cc(Cn3cc[n+](Cc4ccc5ccccc5c4)c3)ccc21 | 115% | 32.5% | 66.5% | 81.4% | 72.5% | 94.9% | 84.1% | 56.1% | 98.1% | 73.1% | 62.8% | 79.5% | 85.8% | 38.8% | 61.1% | 94.9% | 94.5% | 68.3 |
| Cc1nc(Nc2ccc(NC(=S)Nc3ccccc3)cc2)nc2nc(Nc3ccc(S(=O)(=O)O)cc3)[nH]c(=O)c12 | 145% | 71% | 104% | 94.4% | 106% | 113% | 132% | 136% | 127% | 145% | 128% | 96.2% | 110% | 99.5% | 105% | 109% | 125% | 117 |
| Cc1nc(Nc2ccc(N)cc2)c2ccccc2n1 | 117% | 74.5% | 97.6% | 93.9% | 106% | 95.8% | 96% | 104% | 89.4% | 88.9% | 103% | 97.7% | 99.1% | 91% | 98.5% | 90.7% | 114% | 91.9 |
| O=C(CCc1nc(-c2cccc(Cl)c2)no1)Nc1ccccn1 | 109% | 87.5% | 91.7% | 95.6% | 104% | 94% | 96.6% | 114% | 95.2% | 106% | 93.7% | 97.6% | 111% | 97.4% | 91% | 97.3% | 99.5% | – |
| C=CCO[C@H]1CO[C@H]2[C@@H]1OC[C@@H]2Oc1ccc(Nc2ccnc(Nc3ccc(O[C@H]4CO[C@H]5[C@@H]4OC[C@@H]5OCC=C)c(Cl)c3)n2)cc1Cl | -50.2% (active) | -32.4% (active) | -95.8% (active) | -92.8% (active) | -61.6% (active) | -77.8% (active) | -87.5% (active) | 107% | -78.5% (active) | -5.18% (active) | 0.0674% (active) | -90.3% (active) | -59.5% (active) | 14% | -92.2% (active) | -95% (active) | -80.3% (active) | – |
